Test results from PubChem BioAssay.
Activity calls are given as the source filed them.

Tests used:
[1] = small molecules captured by biotinylated probe aFSTL3 – biochemical, small-molecule microarray, fluorescence 635/667, stem cell growth factor project, primary screen (AID 1064); settings: higher = more signal;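 also: measures binding of the biotinylated anti-FSTL3 antibody to printed compounds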
[2] = binders from COS7 lysate, DM2A8 probe, primary screen, torsin A project, cell lysate, small-molecule microarray, fluorescence 635/667 (AID 1065); settings: higher = more signal, COS7 lysate expressing mutant human TOR1A
[3] = small molecules captured by biotinylated probe aFGF2 – biochemical, small-molecule microarray, fluorescence 635/667, stem cell growth factor project, primary screen (AID 1067); settings: higher = more signal;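 also: measures binding of biotinylated aFGF2 protein to printed compounds on slides; z-score merges feature fluorescence and signal-to-noise across triplicate slides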
[4] = small molecules captured by biotinylated probe aFGF10 – biochemical, small-molecule microarray, fluorescence 635/667, stem cell growth factor project, primary screen (AID 1071); settings: higher = more signal;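 also: score merges 667 nm spot intensity and signal to noise from triplicate slides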
[5] = biological target: Neurogenic locus notch homolog protein 2 (Homo sapiens) (UniProt Q04721); assay: small molecules binding Notch2 protein – biochemical, small-molecule microarray, 635 nm fluorescence, stem cell growth factors, primary screen (AID 1073); settings: higher = more signal
[6] = biological target: Pro-neuregulin-1, membrane-bound isoform (Homo sapiens) (UniProt Q02297); assay: small molecules binding neuregulin-1 protein – biochemical, small-molecule microarray, fluorescence 635/667, psychiatric disease protein project, primary screen (AID 1075); settings: NRG1 binding, 635 nm fluorescence, higher = more signal;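 also: score combines 667 nm spot fluorescence with signal to noise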
[7] = system: Neuregulin-1 EGF-like domain; assay: small molecules binding NRG1 EGF domain – biochemical, small-molecule microarray, 635 nm fluorescence, primary screen (AID 1081); settings: higher = more signal;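 also: binding of the protein to compounds printed on small-molecule microarray slides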
[8] = FRG1 expression reporter modulators in myotubes – cell-based, C2C12 myotubes, firefly/Renilla luciferase, luminescence, FRG1 inhibition for FSHD, primary screen (AID 1084); settings: FRG1 promoter luciferase, higher = more signal, called active from +8 up or from −8 down
[9] = small molecules captured by biotinylated probe aFST – biochemical, small-molecule microarray, fluorescence 635/667, stem cell growth factor project, primary screen (AID 1086); settings: higher = more signal;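 also: score merges 667 nm fluorescence with signal-to-noise of each printed compound spot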
[10] = binders of probe aHhip on microarray, primary screen, stem cell growth factor project, biochemical, small-molecule microarray, fluorescence 635/667 (AID 1087); settings: higher = more signal;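 also: score merges spot fluorescence at 667nm with spot signal to noise ratio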
[11] = system: PRMT1 (protein arginine N-methyltransferase 1); assay: small molecules binding arginine methyltransferase PRMT1 – biochemical, small-molecule microarray, 635 nm fluorescence, primary screen (AID 1088); settings: higher = more signal;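 also: binding of Prmt1 protein to compounds spotted on small-molecule microarray slides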
[12] = growth effects on S. cerevisiae YJM789 – YJM789 clinical isolate, OD600, 24 h, basal, primary screen (AID 1089); settings: higher = more signal, called active from +8 up or from −8 down;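 also: growth of clinical yeast isolate S. cerevisiae YJM 789 seeded 1000 cells per well; test concentration not given here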
[13] = S. pombe growth modifiers, basal conditions – strain 972, OD600, 24 h, no modulator, primary screen (AID 1090);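 also: basal condition with compound alone and no growth modifier present; test concentration not given here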; settings: S. pombe 972 growth, higher = more signal, called active from +8 up or from −8 down
[14] = budding yeast growth modifiers under rapamycin – strain BY4716, OD600, 96 h, primary screen (AID 1091); also: test concentration not given here; settings: S. cerevisiae BY4716 + rapamycin, higher = more signal, called active from +8 up or from −8 down
[15] = biological target: Torsin-1A-interacting protein 2 (Homo sapiens) (UniProt Q8NFQ8); assay: small molecules binding lysate-expressed LULL1 – cell lysate, human LULL1 lysate, 635/667 nm fluorescence, primary screen (AID 1092); settings: small-molecule microarray, hLULL1 lysate binding, 635 nm fluorescence; higher = more signal;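 also: probe is lysate of COS7 cells overexpressing human LULL1; score merges per-feature 667 nm fluorescence with signal-to-noise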
[16] = optical density change of DRC41 E. coli – strain DRC41, OD650, 24 h, E. coli filamentation project, primary screen (AID 1093);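 also: MC1000 strain lacking acrAB efflux and sulA so SOS filamentation is blocked; test concentration not given here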; settings: E. coli DRC41 growth, higher = more signal, called active from +8 up or from −8 down
[17] = probe aLefty2 binding to arrayed compounds – biochemical, biotinylated probe, 635/667 nm fluorescence, primary screen (AID 1094); settings: small-molecule microarray, higher = more signal;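 also: score merges spot fluorescence near 667 nm with spot signal-to-noise ratio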
[18] = system: Noggin (protein binding on small-molecule microarray); assay: small molecules binding Noggin protein – biochemical, 635/667 nm fluorescence, primary screen (AID 1095); settings: 635 nm fluorescence, higher = more signal;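 also: score merges 667 nm feature fluorescence with signal to noise over triplicate slides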
[19] = biological target: Neurogenic locus notch homolog protein 3 (Homo sapiens) (UniProt Q9UM47); assay: small molecules binding NOTCH3 protein – biochemical, 635/667 nm fluorescence, primary screen (AID 1096); settings: small-molecule microarray, 635 nm fluorescence, higher = more signal
[20] = probe aEGFR binding to arrayed compounds – biochemical, biotinylated probe, 635/667 nm fluorescence, primary screen (AID 1097); settings: small-molecule microarray, higher = more signal;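 also: probe is a biotinylated anti-EGFR antibody binding compounds printed on slides; score combines fluorescence near 667 nm and signal to noise of each spot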

Chain of Neurogenic locus notch homolog protein 3 (Homo sapiens) (Q9UM47 whole entry, looked up): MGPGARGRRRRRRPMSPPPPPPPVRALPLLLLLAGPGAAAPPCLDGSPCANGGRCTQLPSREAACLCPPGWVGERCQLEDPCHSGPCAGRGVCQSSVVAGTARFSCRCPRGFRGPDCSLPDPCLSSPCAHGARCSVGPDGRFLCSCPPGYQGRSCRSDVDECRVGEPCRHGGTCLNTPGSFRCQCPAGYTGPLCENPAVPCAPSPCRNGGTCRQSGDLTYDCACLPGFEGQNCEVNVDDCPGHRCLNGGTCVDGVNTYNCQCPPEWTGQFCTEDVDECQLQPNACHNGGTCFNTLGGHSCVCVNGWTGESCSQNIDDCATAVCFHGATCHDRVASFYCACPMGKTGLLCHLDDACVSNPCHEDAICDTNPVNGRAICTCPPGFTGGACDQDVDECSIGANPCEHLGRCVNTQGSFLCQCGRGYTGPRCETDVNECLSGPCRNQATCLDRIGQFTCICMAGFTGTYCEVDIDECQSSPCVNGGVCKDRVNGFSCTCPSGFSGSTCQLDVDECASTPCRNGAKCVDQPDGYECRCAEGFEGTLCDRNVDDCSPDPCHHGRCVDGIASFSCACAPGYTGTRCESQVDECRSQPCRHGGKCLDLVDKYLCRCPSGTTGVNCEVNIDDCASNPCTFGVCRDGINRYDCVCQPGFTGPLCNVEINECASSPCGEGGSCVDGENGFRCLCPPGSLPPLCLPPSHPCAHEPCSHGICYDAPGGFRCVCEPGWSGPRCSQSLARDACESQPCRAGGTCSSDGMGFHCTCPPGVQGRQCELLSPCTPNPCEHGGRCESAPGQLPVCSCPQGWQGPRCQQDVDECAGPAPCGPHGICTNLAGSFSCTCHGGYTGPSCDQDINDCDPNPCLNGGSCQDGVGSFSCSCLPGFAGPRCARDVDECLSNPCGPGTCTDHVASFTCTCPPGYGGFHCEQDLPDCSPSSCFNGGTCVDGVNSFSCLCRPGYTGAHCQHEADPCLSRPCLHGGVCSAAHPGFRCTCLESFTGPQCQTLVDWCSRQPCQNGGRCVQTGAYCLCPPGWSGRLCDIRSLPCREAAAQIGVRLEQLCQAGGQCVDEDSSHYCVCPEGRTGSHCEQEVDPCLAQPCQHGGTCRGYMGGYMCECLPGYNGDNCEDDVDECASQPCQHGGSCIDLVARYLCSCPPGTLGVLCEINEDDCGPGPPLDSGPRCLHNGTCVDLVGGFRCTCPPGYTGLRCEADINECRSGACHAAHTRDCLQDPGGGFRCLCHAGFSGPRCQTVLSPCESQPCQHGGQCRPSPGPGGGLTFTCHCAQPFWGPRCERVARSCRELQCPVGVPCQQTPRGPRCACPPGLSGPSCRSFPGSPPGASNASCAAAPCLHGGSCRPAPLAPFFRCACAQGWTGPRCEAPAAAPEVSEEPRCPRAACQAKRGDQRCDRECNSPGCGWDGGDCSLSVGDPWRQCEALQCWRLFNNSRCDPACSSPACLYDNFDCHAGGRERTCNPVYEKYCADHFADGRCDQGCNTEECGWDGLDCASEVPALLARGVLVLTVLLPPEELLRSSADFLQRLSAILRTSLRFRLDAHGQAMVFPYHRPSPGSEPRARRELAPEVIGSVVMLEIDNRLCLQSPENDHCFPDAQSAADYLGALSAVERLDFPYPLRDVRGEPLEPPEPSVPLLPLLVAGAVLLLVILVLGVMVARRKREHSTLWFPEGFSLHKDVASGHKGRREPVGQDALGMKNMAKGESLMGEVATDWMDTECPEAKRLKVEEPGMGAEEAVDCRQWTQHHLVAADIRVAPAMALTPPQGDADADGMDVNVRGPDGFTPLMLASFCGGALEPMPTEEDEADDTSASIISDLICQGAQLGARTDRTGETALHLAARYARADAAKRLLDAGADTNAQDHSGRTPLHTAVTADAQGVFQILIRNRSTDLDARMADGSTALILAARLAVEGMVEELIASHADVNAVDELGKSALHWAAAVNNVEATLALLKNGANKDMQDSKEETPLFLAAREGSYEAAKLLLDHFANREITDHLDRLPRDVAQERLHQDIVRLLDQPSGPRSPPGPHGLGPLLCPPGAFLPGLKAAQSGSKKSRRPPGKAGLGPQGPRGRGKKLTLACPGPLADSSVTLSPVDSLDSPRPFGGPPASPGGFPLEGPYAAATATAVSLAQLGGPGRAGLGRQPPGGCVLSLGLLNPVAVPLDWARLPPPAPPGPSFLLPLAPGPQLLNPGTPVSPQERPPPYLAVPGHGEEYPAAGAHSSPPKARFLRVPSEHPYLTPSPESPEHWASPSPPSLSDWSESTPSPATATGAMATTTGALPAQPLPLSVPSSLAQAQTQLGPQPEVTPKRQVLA
Chain of Torsin-1A-interacting protein 2 (Homo sapiens) (Q8NFQ8 whole entry, looked up): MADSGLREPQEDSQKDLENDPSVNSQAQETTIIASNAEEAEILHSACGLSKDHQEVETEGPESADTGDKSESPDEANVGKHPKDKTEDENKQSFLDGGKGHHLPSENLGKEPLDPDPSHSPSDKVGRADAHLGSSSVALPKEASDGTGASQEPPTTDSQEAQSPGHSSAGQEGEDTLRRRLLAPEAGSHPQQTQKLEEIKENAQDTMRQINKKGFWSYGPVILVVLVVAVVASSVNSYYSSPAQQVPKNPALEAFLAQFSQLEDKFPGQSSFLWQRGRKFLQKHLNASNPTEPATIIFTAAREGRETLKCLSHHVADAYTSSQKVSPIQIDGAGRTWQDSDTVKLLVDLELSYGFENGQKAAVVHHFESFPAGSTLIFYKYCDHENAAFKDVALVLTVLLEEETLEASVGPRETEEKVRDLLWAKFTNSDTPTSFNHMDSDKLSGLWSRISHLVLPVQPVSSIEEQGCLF
Chain of Pro-neuregulin-1, membrane-bound isoform (Homo sapiens) (Q02297 whole entry, looked up, the tested form may be a part, canonical isoform): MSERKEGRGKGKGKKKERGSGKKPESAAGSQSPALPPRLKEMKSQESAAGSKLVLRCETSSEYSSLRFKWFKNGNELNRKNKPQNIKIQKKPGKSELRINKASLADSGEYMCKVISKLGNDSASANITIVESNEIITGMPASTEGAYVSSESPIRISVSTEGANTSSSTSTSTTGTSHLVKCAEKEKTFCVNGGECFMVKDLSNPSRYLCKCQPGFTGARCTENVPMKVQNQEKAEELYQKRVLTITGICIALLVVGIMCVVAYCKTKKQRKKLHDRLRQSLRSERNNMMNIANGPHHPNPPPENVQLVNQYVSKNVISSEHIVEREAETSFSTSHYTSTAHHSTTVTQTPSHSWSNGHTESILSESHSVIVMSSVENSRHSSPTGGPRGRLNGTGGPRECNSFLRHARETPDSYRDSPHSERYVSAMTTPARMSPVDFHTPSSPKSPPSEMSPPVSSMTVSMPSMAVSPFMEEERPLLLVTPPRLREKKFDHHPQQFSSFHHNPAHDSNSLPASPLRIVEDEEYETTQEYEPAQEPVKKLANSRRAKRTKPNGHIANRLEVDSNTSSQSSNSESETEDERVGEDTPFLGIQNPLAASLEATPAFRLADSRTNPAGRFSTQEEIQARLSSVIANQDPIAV

| SMILES | composite z-score [1] | composite z-score [2] | composite z-score [3] | composite z-score [4] | composite z-score [5] | composite z-score [6] | composite z-score [7] | z-score [8] | composite z-score [9] | composite z-score [10] | composite z-score [11] | z-score [12] | z-score [13] | z-score [14] | composite z-score [15] | z-score [16] | composite z-score [17] | composite z-score [18] | composite z-score [19] | composite z-score [20] |
| --- | --- | --- | --- | --- | --- | --- | --- | --- | --- | --- | --- | --- | --- | --- | --- | --- | --- | --- | --- | --- |
| CC(C)C[C@@H]1NC(=O)[C@@H]2C[C@H](C(=O)NCCCCCNC(=O)CS)[C@H](c3cccc(OCCO)c3)N2C1=O | 0.0138 | 1.55 | -0.0332 | 0.355 | 0.947 | 1.35 | 1.29 | 0.152 (inactive) | 0.35 | -0.286 | 1.55 | -1.66 (inactive) | -0.926 (inactive) | -0.565 (inactive) | 2.23 | 2.24 (inactive) | -0.0153 | 1.44 | 1.06 | 0.133 |
| CC(C)N1C(=O)c2ccccc2[C@@H](C(=O)NCc2ccccc2)[C@@H]1c1ccc(CO)cc1 | -0.0604 | 0.317 | -0.0806 | -0.723 | -0.423 | 0.844 | 1.15 | -0.331 (inactive) | -0.0768 | -0.141 | -0.238 | 0.582 (inactive) | -0.579 (inactive) | 1.31 (inactive) | 0.979 | 0.846 (inactive) | -0.109 | -0.608 | -0.904 | -0.273 |
| C/C=C/[C@@H](CCn1cc(CCO[Si](C(C)C)(C(C)C)C(C)C)nn1)[Si](C)(C)c1ccc(OC)cc1 | 0.502 | -0.416 | -0.271 | -2.29 | -2.88 | -0.774 | -0.48 | -1.33 (inactive) | -0.986 | -0.413 | -0.551 | -3.08 (inactive) | -2.88 (inactive) | -1.94 (inactive) | -0.356 | -0.715 (inactive) | -0.275 | -1.15 | -3.03 | -0.406 |
| COCCCNC(=O)[C@@]1(C)c2ccccc2C(=O)N(Cc2cc(F)cc(C(F)(F)F)c2)[C@H]1c1ccc(CO)cc1 | 1.57 | -0.12 | -0.145 | -0.103 | -1.19 | 0.595 | 1.45 | -1.65 (inactive) | -0.738 | -0.196 | 0.851 | 1.65 (inactive) | -0.351 (inactive) | 0.459 (inactive) | 2.32 | 0.985 (inactive) | 0.584 | -1.44 | -1.22 | -0.293 |
| C=C(C1=CCN(S(=O)(=O)c2ccc(C)cc2)C1)[C@@H](OC(C)=O)[C@@H]1CCCN1S(=O)(=O)c1ccccc1[N+](=O)[O-] | -0.0883 | -0.189 | -0.05 | 0.487 | -0.574 | -0.158 | 0.406 | -3.21 (inactive) | -0.344 | -0.0994 | -0.267 | 0.943 (inactive) | 0.0893 (inactive) | 1.82 (inactive) | 1.2 | 2.89 (inactive) | -0.297 | -0.305 | 0.127 | -0.202 |
| COCCCNC(=O)[C@@]1(Cc2ccccc2CN=[N+]=[N-])COC(c2ccc(OCCCO)cc2)=N1 | 1.14 | 1.3 | 0.302 | 1.07 | 1.28 | 1.84 | 1.28 | -2.53 (inactive) | 0.934 | -0.277 | 1.54 | 1.14 (inactive) | -2.56 (inactive) | 0.0898 (inactive) | 3.17 | 2.36 (inactive) | 0.374 | -0.434 | 0.964 | 0.294 |
| O=C1c2ccccc2[C@@]2(Cc3ccccc3N(CC(F)(F)F)C2=O)[C@H](c2ccc(CO)cc2)N1Cc1ccccc1C(F)(F)F | 0.886 | -0.752 | -0.131 | -0.597 | -1.34 | -0.61 | -1.2 | -0.435 (inactive) | -0.596 | -0.191 | 0.52 | -0.84 (inactive) | -1.25 (inactive) | -1.12 (inactive) | 0.394 | 0.886 (inactive) | -0.0412 | -1.51 | -1.18 | -0.26 |
| C=CCN1C(=O)[C@@]2(O[C@@H](CCO)[C@H]([Si](C)(C)c3ccc(OC)cc3)[C@H]2C)c2cc(N3C(=O)c4cccc5cccc3c45)ccc21 | -0.149 | 0.0485 | -0.113 | 0.349 | 0.24 | 0.769 | 0.876 | -1.42 (inactive) | -0.169 | -0.0994 | 1.18 | 2.89 (inactive) | 1.89 (inactive) | 36.3 (active) | 1.15 | 1.93 (inactive) | -0.156 | -0.106 | -0.0485 | -0.147 |
| O=C(NCc1ccccc1)[C@@H]1c2ccccc2C(=O)N(Cc2ccccc2Cl)[C@H]1c1ccc(CO)cc1 | 0.389 | 0.658 | 0.0139 | 0.124 | 1.21 | 0.887 | 1.25 | -2.93 (inactive) | 0.893 | 0.0623 | 1.41 | -0.21 (inactive) | -1.82 (inactive) | -1.49 (inactive) | 2.69 | 2.1 (inactive) | 0.054 | 1.17 | 1.05 | 0.103 |
| C=CCNC(=O)[C@H]1[C@@H]2C(=O)O[C@@H](c3ccccc3)[C@@H](c3ccccc3)N2[C@@H](c2ccc(OCCO)cc2)[C@]12C(=O)Nc1ccc(C#CCCO)cc12 | 0.268 | 1.14 | -0.0901 | -0.168 | -0.23 | 1.08 | 1.15 | -4.1 (inactive) | 0.219 | -0.0994 | 1.57 | 0.443 (inactive) | -1.91 (inactive) | 2.38 (inactive) | 2.42 | 2.71 (inactive) | -0.148 | 0.292 | 0.73 | -0.087 |
